From PubChem BioAssay (Tox21)
Where “and” joins values, the source holds several entries; their conditions need not be identical. Identical values can stand only once. Inconclusive results are not listed. Entries that show only a call come without a potency. A number with no mark means an inactive call. Calls of active or inactive are those of the source. Unless noted, the call rests on the fitted dose curve; in most records, active means well fitted curve in the direction sought with a large enough effect in the repeat runs; inconclusive means weak or mixed curves; inactive means no such curve, though single readings can be large; an effect the other way counts as inactive or inconclusive.

Key:
[1] = target: Luciferin 4-monooxygenase (Photinus pyralis) (UniProt P08659); assay: qHTS assay to identify small molecule inhibitors of firefly luciferase (AID 1224835); further: nearly all actives have a fitted effect of over 25% in size
Sequence of Luciferin 4-monooxygenase (Photinus pyralis) (P08659 whole entry, looked up): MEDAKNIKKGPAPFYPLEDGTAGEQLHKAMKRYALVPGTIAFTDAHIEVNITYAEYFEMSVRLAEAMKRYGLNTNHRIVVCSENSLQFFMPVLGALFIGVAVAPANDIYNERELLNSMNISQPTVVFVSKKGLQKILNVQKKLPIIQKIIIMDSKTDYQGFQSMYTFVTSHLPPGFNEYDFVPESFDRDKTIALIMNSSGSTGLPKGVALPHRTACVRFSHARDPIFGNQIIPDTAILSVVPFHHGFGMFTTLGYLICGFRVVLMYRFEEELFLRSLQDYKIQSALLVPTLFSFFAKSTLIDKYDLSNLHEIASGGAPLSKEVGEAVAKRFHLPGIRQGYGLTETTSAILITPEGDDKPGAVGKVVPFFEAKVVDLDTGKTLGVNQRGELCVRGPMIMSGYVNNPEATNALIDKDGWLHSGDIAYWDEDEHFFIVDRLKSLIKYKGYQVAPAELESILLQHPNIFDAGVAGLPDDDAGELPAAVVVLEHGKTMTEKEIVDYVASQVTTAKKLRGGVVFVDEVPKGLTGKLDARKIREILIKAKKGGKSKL
Method in brief: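 Inhibition of purified Photinus luciferase is measured by luminescence. Substrate levels (D-luciferin, ATP) sit at their KM values. Each compound is tested in a concentration series.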

[2] = qHTS assay to identify small molecule agonists of the constitutive androstane receptor (CAR) signaling pathway - cell viability counter screen (AID 1224836); further: nearly all actives have a fitted effect of over 45% in size
Method in brief: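 Viability read-out: CellTiter-Fluor fluorescence after 23 h compound exposure at 37 C/5% CO2 in double-stable HepG2-CYP2B6-hCAR cells, with PK11195 present at 0.75 uM final; compounds tested in 15-point titration.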

[3] = target: Nuclear receptor subfamily 1 group I member 3 (Homo sapiens) (UniProt Q14994); assay: qHTS assay to identify small molecule agonists of the constitutive androstane receptor (CAR) signaling pathway (AID 1224839); further: nearly all actives have a fitted effect of over 15% in size;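 on activation: HepG2 cells stably carrying human CAR and a CYP2B6 luciferase reporter; series mostly up to about 92 µM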
Sequence of Nuclear receptor subfamily 1 group I member 3 (Homo sapiens) (Q14994 whole entry, looked up): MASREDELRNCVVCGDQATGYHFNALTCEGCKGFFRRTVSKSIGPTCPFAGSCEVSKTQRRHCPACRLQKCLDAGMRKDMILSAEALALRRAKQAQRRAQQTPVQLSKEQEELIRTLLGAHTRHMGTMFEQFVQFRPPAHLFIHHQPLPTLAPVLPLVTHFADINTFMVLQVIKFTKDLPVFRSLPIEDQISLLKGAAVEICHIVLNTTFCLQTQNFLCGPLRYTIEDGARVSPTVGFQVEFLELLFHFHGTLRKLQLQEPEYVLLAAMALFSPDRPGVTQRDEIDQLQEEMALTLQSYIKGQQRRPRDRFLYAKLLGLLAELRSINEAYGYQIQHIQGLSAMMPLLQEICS
Method in brief: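 Luminescence read-out (ONE-Glo, 30 min, room temperature) from double-stable HepG2-CYP2B6-hCAR cells exposed 24 h to 15-point compound series in presence of 0.75 uM PK11195 final.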

[4] = qHTS assay to identify small molecule antagonists of the estrogen related receptor signaling pathway with the pleiotropic PPARgamma coactivator (PGC) from Tox21 10K library - cell viability counter screen (AID 1224840; active means well fitted cell-killing curve with a large enough effect in the repeat runs, not every such curve was filed as active; further: nearly all actives have a fitted effect of over 40% in size)
Method in brief: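 Viability counter screen, PGC/ERR cells: 17.5 h compound exposure at 37 C, CellTiter-Fluor fluorescence endpoint.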

[5] = qHTS assay to identify small molecule antagonists of the estrogen related receptor signaling pathway with the pleiotropic PPARgamma coactivator (PGC) from Tox21 10K library (AID 1224841; call rule not given here; further: actives are mostly falling curves and most rising ones were filed inactive; nearly all actives have a fitted effect of over 50% in size)
Method in brief: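 In the PGC/ERR line, DMSO solutions of test chemicals are pin-delivered to 2,000 cells/well six hours after dispensing. Following eighteen hours' incubation, One-Glo reagent is added and luminescence recorded.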

[6] = qHTS assay to identify small molecule agonists of the estrogen related receptor signaling pathway with the pleiotropic PPARgamma coactivator (PGC) from Tox21 10K library (AID 1224842); further: nearly all actives have a fitted effect of over 15% in size
Method in brief: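 Luminescence from One-Glo (30 min, room temperature) measured after PGC/ERR cells had 18 h at 37 C with pinned compound (23 nL in DMSO). Cells had been seeded at 2,000 per well and pre-incubated 6 h.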

[7] = target: Thyrotropin receptor (Homo sapiens) (UniProt P16473); assay: qHTS assay to identify small molecule agonists of the thyroid stimulating hormone receptor (TSHR) signaling pathway (AID 1224843; calls by dose curve; further: nearly all actives have a fitted effect of over 45% in size)
Sequence of Thyrotropin receptor (Homo sapiens) (P16473 whole entry, looked up): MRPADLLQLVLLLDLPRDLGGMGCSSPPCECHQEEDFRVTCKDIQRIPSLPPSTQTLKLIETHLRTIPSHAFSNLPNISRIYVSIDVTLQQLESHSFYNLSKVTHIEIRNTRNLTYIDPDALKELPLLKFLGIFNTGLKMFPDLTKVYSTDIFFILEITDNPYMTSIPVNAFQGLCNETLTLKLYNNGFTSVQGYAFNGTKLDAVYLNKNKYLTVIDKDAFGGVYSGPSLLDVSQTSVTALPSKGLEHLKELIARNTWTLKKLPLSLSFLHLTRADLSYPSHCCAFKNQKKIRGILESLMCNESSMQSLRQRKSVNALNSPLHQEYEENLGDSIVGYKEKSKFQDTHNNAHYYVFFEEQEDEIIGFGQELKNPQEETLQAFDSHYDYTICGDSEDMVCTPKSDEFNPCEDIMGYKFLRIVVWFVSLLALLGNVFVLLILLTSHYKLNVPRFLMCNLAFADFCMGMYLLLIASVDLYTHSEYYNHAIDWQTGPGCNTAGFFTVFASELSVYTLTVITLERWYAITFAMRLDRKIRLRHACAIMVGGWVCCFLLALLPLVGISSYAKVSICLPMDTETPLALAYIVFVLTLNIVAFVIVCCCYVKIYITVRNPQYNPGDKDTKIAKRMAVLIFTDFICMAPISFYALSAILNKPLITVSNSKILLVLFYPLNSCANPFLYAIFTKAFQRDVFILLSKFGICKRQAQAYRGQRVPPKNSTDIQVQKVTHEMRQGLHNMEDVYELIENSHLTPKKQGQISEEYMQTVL
Method in brief: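 Agonist activity read as cAMP rise via d2/cryptate HTRF competition, 1 h room-temperature detection, in HEK293 cells expressing TSHR. Fifteen-point titrations, each run in triplicate, with a 30 min room-temperature incubation beforehand.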

[8] = target: Nuclear receptor subfamily 1 group I member 3 (Homo sapiens) (UniProt Q14994); assay: qHTS assay to identify small molecule antagonists of the constitutive androstane receptor (CAR) signaling pathway (AID 1224838); further: nearly all actives have a fitted effect of over 40% in size
Method in brief: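 CITCO-stimulated (50 nM final) HepG2 cells stably transfected with hCAR and CYP2B6-2.2kb luciferase were exposed to compounds at 15 concentrations for 24 h at 37 C/5% CO2. A luciferase reagent was added and luminescence recorded after 30 min.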

[9] = qHTS assay to identify small molecule agonists of the hypoxia (HIF-1) signaling pathway - cell viability counter screen (AID 1224844; calls by dose curve; further: nearly all actives have a fitted effect of over 50% in size)
Method in brief: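 Same wells as the HIF-1 reporter screen; ME-180 cells carrying HRE-bla, 17 hr treatment at 37C; CellTiter-Glo luminescence read after 30 min at room temperature.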

[10] = qHTS assay to identify small molecule antagonists of the constitutive androstane receptor (CAR) signaling pathway - cell viability counter screen (AID 1224837); further: nearly all actives have a fitted effect of over 45% in size
Method in brief: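 In quantitative HTS format, compounds at 15 concentrations were applied to HepG2 cells double-transfected with hCAR and CYP2B6-2.2kb under 50 nM CITCO stimulation; live-cell protease activity was read after 23 hr via CellTiter-Fluor.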
Potency means the concentration at half of the fitted maximal effect.

SMILES	Potency [1]	Potency [2]	Potency [3]	Potency [4]	Potency [5]	Potency [6]	Potency [7]	Potency [8]	Potency [9]	Potency [10]	activation [3]
O=C(CCCN1CCC2(CC1)C(=O)NCN2c1ccccc1)c1ccc(F)cc1	inactive	5.96 µM (active)	inactive	inactive	inactive	inactive	inactive	–	–	–	–
C[C@@H]1O[C@@H](O[C@@H]2C=C3CC[C@@H]4[C@H](CC[C@]5(C)[C@@H](c6ccc(=O)oc6)CC[C@]45O)[C@@]3(C)CC2)[C@H](O)[C@H](O)[C@H]1O	inactive	0.119 µM (active)	inactive	–	0.0237 µM (active)	inactive	–	0.0841 µM (active)	0.0268 µM (active)	–	–
CC(C)C(=O)Cl	inactive	inactive	–	inactive	–	inactive	–	–	inactive	inactive	–
C[CH2][Hg][N]1C(=O)C2C(C1=O)C1(Cl)C(Cl)=C(Cl)C2(Cl)C1(Cl)Cl (stereo unspecified)	5.35 µM (active)	14.6 µM (active)	–	13 µM (active)	–	–	–	11.6 µM (active)	2.33 µM (active)	–	-23.5% [at 19 µM]
N#CCCC(Br)(C#N)CBr (stereo unspecified)	35.6 µM (active)	–	inactive	–	–	inactive	4.86 µM (active)	68.6 µM (active)	19.5 µM (active)	61.1 µM (active)	–
CCC(C)c1cc([N+](=O)[O-])cc([N+](=O)[O-])c1OC(=O)C=C(C)C (stereo unspecified)	inactive	61.1 µM (active)	–	30.6 µM (active)	–	–	–	–	inactive	–	–
O=C(O)c1cc[c]([Hg][Cl])cc1	5.03 µM (active)	–	inactive	13.7 µM (active)	–	–	–	–	54.9 µM (active)	54.5 µM (active)	–
OC(Cc1ccccc1Cl)(Cn1cncn1)C1(Cl)CC1 (stereo unspecified)	inactive	–	–	inactive	54.5 µM (active)	inactive	–	inactive	inactive	inactive	–
CCCCCCCCCCBr	inactive	inactive	–	inactive	inactive	inactive	–	–	inactive	–	–
S=C=Nc1cccc2ccccc12	inactive	67.9 µM (active)	–	inactive	–	inactive	–	–	48.5 µM (active)	–	–
CCN(CC)c1c([N+](=O)[O-])cc(C(F)(F)F)c(N)c1[N+](=O)[O-]	inactive	inactive	48.6 µM (active)	–	–	–	13.7 µM (active)	–	inactive	–	–
O=C(O)C1C2CCC(O2)C1C(=O)O (stereo unspecified)	inactive	–	inactive	inactive	inactive	55.1 µM (active) and 19.9 µM (active)	–	49.2 µM (active) and 44.5 µM (active)	inactive	–	–
Clc1ccc(CO/N=C(\Cn2ccnc2)c2ccc(Cl)cc2Cl)c(Cl)c1	inactive	–	–	–	–	–	–	inactive	–	inactive	–
COC(=O)N(C(=O)N1COC2(C(=O)OC)Cc3cc(Cl)ccc3C2=N1)c1ccc(OC(F)(F)F)cc1 (stereo unspecified)	inactive	inactive	–	inactive	23.7 µM (active)	inactive	inactive	–	–	–	–
